In the supplement of paper PMC10849652:
Of roughly 7,900 targets only a part is listed; those with a hit were picked by preference. About 0.6% of all pairs of compound and target were hits. Unmarked numbers belong to inactive results.

How the values were obtained:
Assay in all cases: log2 fold change, soluble protein after heating vs DMSO (PISA); higher = thermal stabilisation; K562 cells, 10 uM, 30 min; active = over 0.2 and 3.5 SD of the protein, either way, in both replicates (recomputed)
[1] = compound: CC1=C(C=C(C=C1)NC(=O)C2=CC(=CC=C2)C(C)(C)C#N)NC3=CC4=C(C=C3)N=CN(C4=O)C
In short: (§1)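 Aliquots of K562 cells (2×10^6 cells/mL) treated with 10 μM compound for 30 min were heated for 3 min over 48°C-58°C. After pooling and extraction in PBS with 0.5% NP-40 at 4°C, soluble protein from a 21,000xg, 90 min spin was quantified by TMTpro 16plex LC-MS/MS with channel sums equalised. Thermal stability is expressed against control samples, from duplicates, as a log2 fold change.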

[2] = compound: CC1=C(C=C(C=C1)NC(=O)C2=CC(=CC=C2)N(C)C)NC(=O)C3=CC=C(C=C3)O
In short: as §1

[3] = compound: CC1=CC=C(C=C1)SC2=C3C=C(SC3=CN=C2)C(=O)N
In short: as §1

[4] = compound: CC1=NC(=CC=C1)C2=C(N=C(N2)C(C)(C)C)C3=CC4=NC=CN=C4C=C3
In short: as §1

[5] = compound: CCCCN(Cc1ccc(C(=O)NO)cc1)C(=O)Nc1ccccc1 [Nexturastat A]
In short: as §1

[6] = compound: CCCS(=O)(=O)Nc1ccc(F)c(C(=O)c2c[nH]c3ncc(-c4ccc(Cl)cc4)cc23)c1F [vemurafenib]
In short: as §1

[7] = compound: CCCS(=O)(=O)Nc1ccc(F)c(C(=O)c2c[nH]c3ncc(Cl)cc23)c1F
In short: as §1

[8] = compound: CCCc1cc(C)[nH]c(=O)c1CNC(=O)c1cc(-c2ccnc(N3CCN(C)CC3)c2)cc2c1cnn2C(C)C
In short: as §1

[9] = compound: CCN(CC)Cc1ccc2cc(COC(=O)Nc3ccc(C(=O)NO)cc3)ccc2c1 [givinostat]
In short: as §1

[10] = compound: CCN(CCCOc1ccc2c(Nc3cc(CC(=O)Nc4cccc(F)c4)[nH]n3)ncnc2c1)CCOP(=O)(O)O [barasertib]
In short: as §1

[11] = compound: CC[C@@H]1C(=O)N(C)c2cnc(Nc3ccc(C(=O)NC4CCN(C)CC4)cc3OC)nc2N1C1CCCC1
In short: as §1

[12] = compound: CC[C@@H]1C(=O)N(C)c2cnc(Nc3ccc(C(=O)N[C@H]4CC[C@H](N5CCN(CC6CC6)CC5)CC4)cc3OC)nc2N1C(C)C [volasertib]
In short: as §1

[13] = compound: CC[C@H](C)N1C=C(C2=C(C=C(C=C21)C3=CN=C(C=C3)N4CCNCC4)C(=O)NCC5=C(C=C(NC5=O)C)C)C
In short: as §1

[14] = compound: CC[C@H](C)[C@@H](C(=O)N[C@@H]([C@@H](C)O)C(=O)N[C@@H](CC(C)C)C(=O)[C@]1(CO1)C)NC(=O)[C@H]([C@@H](C)CC)N(C)C(=O)C [epoxomicin]
In short: as §1

[15] = compound: CCn1c(C(=O)N(C2CC2)C2CC2)cc2c3c(ncn3C)c(Nc3cc(C)n(C)n3)nc21
In short: as §1

[16] = compound: CCn1cc(-c2ccnc3[nH]c(-c4cccc(CN(C)C)c4)cc23)c(-c2ccc(NC(=O)N(C)C)cc2)n1
In short: as §1

[17] = compound: CN(C)CC(=O)Nc1ccc2[nH]c(=O)c3ccccc3c2c1
In short: as §1

[18] = compound: CN(CCOC1=CC=C(C=C1)C[C@H]2C(=O)NC(=O)S2)C3=CC=CC=N3 (racemic) [rosiglitazone]
In short: as §1

[19] = compound: CN1C2=C(C3=C1C(=O)N(N=C3)CC4=CC(=CC=C4)N)SC(=C2)S(=O)C
In short: as §1

[20] = compound: CN1CCC(CNc2ccc3ncc(-c4cccc(OC(F)(F)F)c4)n3n2)CC1
In short: as §1

Chain of UniProt P54619 (P54619 whole entry, looked up): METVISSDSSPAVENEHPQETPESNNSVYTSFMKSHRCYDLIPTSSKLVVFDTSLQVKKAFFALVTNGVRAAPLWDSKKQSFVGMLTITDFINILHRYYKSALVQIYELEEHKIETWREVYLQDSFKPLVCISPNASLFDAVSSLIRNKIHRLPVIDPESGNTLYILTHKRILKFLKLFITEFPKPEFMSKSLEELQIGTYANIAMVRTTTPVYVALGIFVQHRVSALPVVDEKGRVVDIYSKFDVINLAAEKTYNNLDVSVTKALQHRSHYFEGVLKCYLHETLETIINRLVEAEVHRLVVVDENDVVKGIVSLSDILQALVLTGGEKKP
Chain of UniProt P62333 (P62333 whole entry, looked up): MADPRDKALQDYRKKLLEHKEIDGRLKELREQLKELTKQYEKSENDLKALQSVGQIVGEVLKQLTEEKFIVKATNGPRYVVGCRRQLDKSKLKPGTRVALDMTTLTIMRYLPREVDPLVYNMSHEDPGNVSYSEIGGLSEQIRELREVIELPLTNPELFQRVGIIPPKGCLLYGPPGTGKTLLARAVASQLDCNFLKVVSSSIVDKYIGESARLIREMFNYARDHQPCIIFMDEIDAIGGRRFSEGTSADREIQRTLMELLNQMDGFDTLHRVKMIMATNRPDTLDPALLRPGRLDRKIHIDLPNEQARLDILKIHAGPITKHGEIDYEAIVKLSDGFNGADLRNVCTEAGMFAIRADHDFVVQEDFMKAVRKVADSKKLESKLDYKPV
Chain of UniProt Q9NP80 (Q9NP80 whole entry, looked up): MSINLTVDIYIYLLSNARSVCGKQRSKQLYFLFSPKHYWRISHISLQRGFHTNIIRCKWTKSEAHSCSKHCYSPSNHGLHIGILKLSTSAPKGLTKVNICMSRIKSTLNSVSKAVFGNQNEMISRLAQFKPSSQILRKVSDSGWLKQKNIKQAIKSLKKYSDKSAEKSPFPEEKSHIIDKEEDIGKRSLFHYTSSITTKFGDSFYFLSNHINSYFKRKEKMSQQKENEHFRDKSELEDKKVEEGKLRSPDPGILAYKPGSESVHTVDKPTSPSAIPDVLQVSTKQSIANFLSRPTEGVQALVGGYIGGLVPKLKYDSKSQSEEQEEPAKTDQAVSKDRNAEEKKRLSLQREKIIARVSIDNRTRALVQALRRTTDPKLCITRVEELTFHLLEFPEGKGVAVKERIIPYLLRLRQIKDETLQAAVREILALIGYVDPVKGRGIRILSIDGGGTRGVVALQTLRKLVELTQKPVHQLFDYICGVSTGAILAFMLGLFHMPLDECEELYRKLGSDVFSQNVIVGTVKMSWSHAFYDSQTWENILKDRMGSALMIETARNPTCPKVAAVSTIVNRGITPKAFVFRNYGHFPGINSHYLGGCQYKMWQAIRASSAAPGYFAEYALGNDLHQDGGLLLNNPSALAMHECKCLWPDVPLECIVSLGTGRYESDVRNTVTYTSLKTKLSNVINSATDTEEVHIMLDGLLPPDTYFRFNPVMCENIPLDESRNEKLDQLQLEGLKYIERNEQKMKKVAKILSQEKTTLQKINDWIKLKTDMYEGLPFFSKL
Chain of UniProt Q14181 (Q14181 whole entry, looked up): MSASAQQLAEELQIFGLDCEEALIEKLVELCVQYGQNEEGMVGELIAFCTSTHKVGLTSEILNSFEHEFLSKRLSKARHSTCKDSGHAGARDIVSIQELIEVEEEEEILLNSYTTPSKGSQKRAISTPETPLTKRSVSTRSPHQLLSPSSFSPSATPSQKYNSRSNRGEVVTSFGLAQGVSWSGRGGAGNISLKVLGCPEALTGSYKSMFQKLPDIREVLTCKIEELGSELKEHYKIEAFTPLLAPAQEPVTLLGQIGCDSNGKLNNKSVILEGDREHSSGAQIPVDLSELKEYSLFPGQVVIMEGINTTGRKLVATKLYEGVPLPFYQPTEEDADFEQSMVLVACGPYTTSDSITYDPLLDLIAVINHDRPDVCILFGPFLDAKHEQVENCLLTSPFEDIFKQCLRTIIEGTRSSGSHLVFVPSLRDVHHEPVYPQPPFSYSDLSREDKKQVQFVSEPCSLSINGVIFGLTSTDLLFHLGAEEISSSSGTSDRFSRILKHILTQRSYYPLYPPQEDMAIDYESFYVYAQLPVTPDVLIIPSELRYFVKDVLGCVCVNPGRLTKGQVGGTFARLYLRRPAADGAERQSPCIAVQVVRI
Chain of UniProt Q5JVF3 (Q5JVF3 whole entry, looked up): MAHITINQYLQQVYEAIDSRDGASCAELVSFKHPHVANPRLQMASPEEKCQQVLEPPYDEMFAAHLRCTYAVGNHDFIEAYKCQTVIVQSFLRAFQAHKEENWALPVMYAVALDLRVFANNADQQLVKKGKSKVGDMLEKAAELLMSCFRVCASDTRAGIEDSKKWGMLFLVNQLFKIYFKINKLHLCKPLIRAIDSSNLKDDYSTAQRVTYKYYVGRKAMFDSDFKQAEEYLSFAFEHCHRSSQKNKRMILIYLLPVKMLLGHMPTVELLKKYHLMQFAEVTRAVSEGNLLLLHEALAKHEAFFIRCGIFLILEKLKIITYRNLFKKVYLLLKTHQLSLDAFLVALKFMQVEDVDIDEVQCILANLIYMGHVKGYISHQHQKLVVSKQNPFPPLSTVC
Chain of UniProt Q8WUM4 (Q8WUM4 whole entry, looked up): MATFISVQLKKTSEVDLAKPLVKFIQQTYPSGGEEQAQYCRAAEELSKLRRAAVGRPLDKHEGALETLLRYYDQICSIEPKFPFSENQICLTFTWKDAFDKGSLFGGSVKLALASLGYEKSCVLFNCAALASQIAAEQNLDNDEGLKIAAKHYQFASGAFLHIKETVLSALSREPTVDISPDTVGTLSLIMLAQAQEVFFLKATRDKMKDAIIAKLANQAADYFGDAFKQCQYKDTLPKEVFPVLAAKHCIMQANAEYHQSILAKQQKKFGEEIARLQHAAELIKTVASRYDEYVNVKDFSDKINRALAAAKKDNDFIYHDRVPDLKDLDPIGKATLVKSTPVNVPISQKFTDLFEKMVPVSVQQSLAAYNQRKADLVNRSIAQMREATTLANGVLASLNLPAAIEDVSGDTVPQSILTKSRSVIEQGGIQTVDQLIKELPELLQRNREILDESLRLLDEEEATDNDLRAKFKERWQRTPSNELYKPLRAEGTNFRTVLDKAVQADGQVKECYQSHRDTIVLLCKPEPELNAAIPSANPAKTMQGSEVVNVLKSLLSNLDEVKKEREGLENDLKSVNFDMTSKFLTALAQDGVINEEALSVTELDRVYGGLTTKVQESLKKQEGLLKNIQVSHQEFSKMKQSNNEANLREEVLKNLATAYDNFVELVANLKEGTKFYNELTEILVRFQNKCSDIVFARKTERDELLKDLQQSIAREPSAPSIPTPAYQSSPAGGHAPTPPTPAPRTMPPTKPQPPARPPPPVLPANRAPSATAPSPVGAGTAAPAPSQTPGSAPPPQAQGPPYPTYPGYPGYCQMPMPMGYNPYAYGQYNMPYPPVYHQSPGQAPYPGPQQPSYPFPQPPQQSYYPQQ
Chain of UniProt Q8N8N7 (Q8N8N7 whole entry, looked up): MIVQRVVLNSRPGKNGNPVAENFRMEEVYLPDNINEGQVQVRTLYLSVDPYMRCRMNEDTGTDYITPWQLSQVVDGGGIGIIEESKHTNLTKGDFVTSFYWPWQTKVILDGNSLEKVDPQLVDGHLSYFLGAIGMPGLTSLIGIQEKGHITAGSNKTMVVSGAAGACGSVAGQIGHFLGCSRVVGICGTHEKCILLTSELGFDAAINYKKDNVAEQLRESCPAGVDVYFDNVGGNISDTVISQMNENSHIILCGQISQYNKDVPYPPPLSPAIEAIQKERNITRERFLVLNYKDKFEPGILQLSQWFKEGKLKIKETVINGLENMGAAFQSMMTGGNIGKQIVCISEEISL
Chain of UniProt Q8WXF1 (Q8WXF1 whole entry, looked up): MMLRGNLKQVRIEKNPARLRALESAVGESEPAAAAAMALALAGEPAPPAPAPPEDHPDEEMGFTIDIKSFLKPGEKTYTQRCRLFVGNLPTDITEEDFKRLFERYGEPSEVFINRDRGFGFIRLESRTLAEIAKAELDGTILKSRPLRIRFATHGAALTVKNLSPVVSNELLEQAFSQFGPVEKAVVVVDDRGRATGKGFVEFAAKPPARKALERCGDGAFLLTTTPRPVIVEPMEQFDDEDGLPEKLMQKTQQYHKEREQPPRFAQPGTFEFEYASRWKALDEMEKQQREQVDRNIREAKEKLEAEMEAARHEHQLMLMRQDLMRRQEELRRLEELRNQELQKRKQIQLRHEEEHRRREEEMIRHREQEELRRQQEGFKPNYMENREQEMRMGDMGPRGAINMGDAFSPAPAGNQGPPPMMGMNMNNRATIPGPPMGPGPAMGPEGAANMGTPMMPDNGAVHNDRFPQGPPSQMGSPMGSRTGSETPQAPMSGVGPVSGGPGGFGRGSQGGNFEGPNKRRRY
Chain of UniProt Q9UHX1 (Q9UHX1 whole entry, looked up): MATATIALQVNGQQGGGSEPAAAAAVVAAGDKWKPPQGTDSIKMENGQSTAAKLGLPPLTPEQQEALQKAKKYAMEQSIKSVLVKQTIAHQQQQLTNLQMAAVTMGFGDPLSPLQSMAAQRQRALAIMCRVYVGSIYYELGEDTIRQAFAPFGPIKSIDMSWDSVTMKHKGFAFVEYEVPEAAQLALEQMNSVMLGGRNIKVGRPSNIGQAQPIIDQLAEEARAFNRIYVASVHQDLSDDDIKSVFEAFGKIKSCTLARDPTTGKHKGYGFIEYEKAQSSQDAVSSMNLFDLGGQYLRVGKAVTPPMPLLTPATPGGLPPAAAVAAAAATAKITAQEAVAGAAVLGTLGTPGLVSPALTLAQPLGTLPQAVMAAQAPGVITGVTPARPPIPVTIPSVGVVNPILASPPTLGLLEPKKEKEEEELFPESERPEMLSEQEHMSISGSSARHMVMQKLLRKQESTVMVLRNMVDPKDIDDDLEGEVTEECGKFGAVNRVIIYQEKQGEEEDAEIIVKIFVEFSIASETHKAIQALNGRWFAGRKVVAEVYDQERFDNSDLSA
Chain of UniProt Q93096 (Q93096 whole entry, looked up): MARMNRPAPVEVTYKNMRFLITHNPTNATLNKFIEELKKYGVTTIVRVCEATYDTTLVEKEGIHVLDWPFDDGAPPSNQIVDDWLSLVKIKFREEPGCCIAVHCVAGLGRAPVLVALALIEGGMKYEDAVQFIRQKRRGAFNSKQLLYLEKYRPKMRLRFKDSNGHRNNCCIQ

Row | Target | log2 fold change [1] | log2 fold change [2] | log2 fold change [3] | log2 fold change [4] | log2 fold change [5] | log2 fold change [6] | log2 fold change [7] | log2 fold change [8] | log2 fold change [9] | log2 fold change [10] | log2 fold change [11] | log2 fold change [12] | log2 fold change [13] | log2 fold change [14] | log2 fold change [15] | log2 fold change [16] | log2 fold change [17] | log2 fold change [18] | log2 fold change [19] | log2 fold change [20]
1 | PDS5B (UniProt Q9NTI5) | -0.088 | 0.086 | 0.176 | 0.109 | -0.011 | -0.032 | 0.32 | -0.058 | 0.135 | 0.047 | -0.004 | 0.024 | 0.12 | 0.105 | -0.113 | 0.103 | 0.079 | 0.035 | 0.131 | -0.41
2 | PSPC1 (UniProt Q8WXF1) | 0.022 | 0.011 | 0.01 | 0.007 | 0.053 | -0.003 | 0.135 | 0.167 | 0.036 | 0.01 | -0.046 | -0.167 | 0.1 | 0.031 | 0.003 | -0.054 | 0.012 | -0.058 | 0.041 | 0.029
3 | POLR2G (UniProt P62487) | 0.025 | -0.033 | 0.059 | 0.057 | -0.015 | -0.022 | 0.009 | -0.038 | -0.094 | -0.019 | 0.215 | 0.276 | -0.075 | 0.054 | 0.06 | -0.003 | 0.02 | -0.01 | 0.002 | 0.081
4 | PCID2 (UniProt Q5JVF3) | 0.024 | -0.026 | -0.066 | 0.033 | 0.153 | 0.069 | 0.202 | 0.071 | 0.114 | -0.016 | -0.032 | 0.016 | 0.072 | 0.027 | -0.149 | 0.035 | -0.021 | 0.064 | 0.055 | -0.086
5 | PTGR2 (UniProt Q8N8N7) | -0.022 | -0.058 | 0.022 | -0.056 | -0.175 | -0.022 | -0.021 | 0.234 | 0.139 | 0 | 1.1 (active) | 1.27 (active) | 0.154 | -0.006 | 0.244 | -0.117 | 0.181 | -0.009 | 0.025 | -0.278
6 | POGLUT1 (UniProt Q8NBL1) | -0.063 | -0.027 | -0.081 | -0.024 | -0.025 | -0.139 | -0.034 | 0.043 | 0.052 | -0.022 | 0.007 | -0.054 | 0.013 | 0.012 | -0.051 | 0.089 | -0.083 | -0.019 | 0.039 | 0.26 (active)
7 | POLA2 (UniProt Q14181) | 0.073 | 0.044 | -0.037 | 0.061 | -0.011 | 0.034 | 0.048 | -0.02 | 0.021 | 0.021 | -0.114 | -0.328 (active) | 0.051 | 0.022 | -0.008 | -0.109 | 0.1 | 0.061 | -0.057 | -0.22
8 | PDCD6IP (UniProt Q8WUM4) | 0.032 | -0.079 | 0.077 | 0.058 | 0.066 | 0.106 | 0.153 | 0.119 | 0.183 | 0.135 | -0.219 | -0.694 (active) | 0.166 | 0.082 | -0.097 | -0.06 | 0.116 | 0.097 | 0.043 | -0.256
9 | PSMC6 (UniProt P62333) | 0 | 0.022 | -0.034 | -0.043 | 0.034 | -0.067 | -0.069 | 0.01 | -0.081 | -0.055 | 0.033 | 0.178 | -0.021 | -0.312 (active) | -0.012 | 0.029 | -0.03 | -0.038 | 0.009 | 0.018
10 | PNPLA8 (UniProt Q9NP80) | 0.001 | 0.026 | 0.007 | -0.027 | 0.041 | -0.002 | -0.005 | 0.084 | 0.067 | 0.066 | -0.048 | -0.184 | -0.07 | 0.112 | -0.01 | -0.07 | 0.029 | 0.069 | 0.003 | -0.262 (active)
11 | PRKAG1 isoform 3 (UniProt P54619) | -0.042 | -0.006 | 0.007 | 0.037 | -0.01 | 0.026 | 0.002 | -0.026 | 0.014 | 0.013 | -0.018 | -0.207 | 0.048 | -0.024 | 0.002 | -0.033 | -0.015 | 0.033 | -0.009 | -0.299 (active)
12 | PRKAA1 isoform 2 (UniProt Q13131) | -0.029 | 0.001 | -0.001 | 0.02 | -0.042 | 0.025 | 0.008 | 0.021 | -0.014 | 0.016 | -0.035 | -0.154 | 0.04 | 0.017 | -0.026 | -0.052 | -0.007 | 0.016 | 0.001 | -0.254 (active)
13 | PECAM1 (UniProt P16284) | -0.092 | -0.019 | -0.013 | -0.113 | 0.068 | -0.049 | 0.004 | -0.015 | 0.01 | 0.028 | 0.116 | 0.061 | -0.019 | -0.027 | 0.022 | -0.106 | 0.027 | 0.014 | -0.067 | 0.168
14 | PUF60 (UniProt Q9UHX1) | 0.046 | -0.018 | 0.043 | 0.022 | -0.003 | 0.034 | 0.14 | 0.009 | 0.022 | 0.025 | -0.078 | -0.304 (active) | 0.033 | 0.028 | -0.045 | -0.032 | 0.007 | 0.022 | -0.031 | 0.051
15 | PPT1 (UniProt P50897) | -0.017 | 0.009 | 0.046 | 0.013 | -0.081 | 0 | -0.003 | -0.107 | -0.022 | -0.017 | -1.41 (active) | -1.9 (active) | -0.041 | 0.014 | 0.015 | 0.01 | -0.009 | -0.008 | -0.035 | -0.925 (active)
16 | PTP4A1 (UniProt Q93096) | -0.007 | -0.005 | 0.023 | 0.023 | 0.002 | 0 | 0.062 | -0.024 | -0.003 | 0.035 | 0.025 | 0.019 | 0.036 | 0.065 | 0.029 | -0.055 | -0.044 | -0.011 | -0.043 | 0.022
